A number with no mark means an inactive call.
tested on: Vero E6 infected with SARS-CoV-2; assay: inhibition of SARS-CoV-2 cytopathic effect; higher = more antiviral protection, active = above 15; conditions: 1 nM; 48 h

SMILES	inhibition of SARS-CoV-2 cytopathic effect
COc1cc(C(=S)N2CCOCC2)ccc1O [vanitiolide]	-0.99%
Cc1cc(-c2nc(-c3ccc(OC(F)(F)F)cc3)no2)nn1Cc1ccnc(N2CCN(C3CC3)CC2)c1	0.33%
FC(F)(F)C(F)(F)C(F)(F)C(F)(F)C(F)(F)C(F)(F)C(F)(F)C(F)(F)Br [perflubron]	-0.32%
C1CCC(C(CC2CCCCN2)C2CCCCC2)CC1 (stereo not given) [perhexiline]	0.59%
COc1ccc(-c2cc(C(F)F)nn2-c2ccc(S(N)(=O)=O)cc2)cc1F [deracoxib]	2.3%
CN(C)CC[C@@]1(c2ccc(Cl)cc2)Cc2ccccc2C(=O)O1 (racemic)	-1.76%
O=C1NC(O)CCN1[C@@H]1O[C@H](CO)[C@@H](O)[C@H]1O (stereo not given in full) [tetrahydrouridine]	2.54%
O=C1C[C@@H]2OCC=C3CN4CC[C@]56c7ccccc7N1[C@H]5[C@H]2[C@H]3C[C@H]46 [strychnine]	-0.53%
CCCCCS(=O)(=O)CCCCCCCCCCn1c(-c2ccc(O)cc2)c(C)c2cc(O)ccc21	1.18%
CCCCCCCCCCCC(=O)O [lauric-acid]	0.97%
C[C@H]1O[C@@H](Oc2c(-c3cc(O)c(O)c(O)c3)oc3cc(O)cc(O)c3c2=O)[C@@H](O)[C@@H](O)[C@@H]1O [myricitrin]	0.43%
CC1=CC(=C(c2ccc(N)cc2)c2ccc(N)cc2)C=CC1=N [basic-fuchsin]	0.76%
C[C@@H](N)[C@H]1CC[C@H](C(=O)Nc2ccncc2)CC1	-2.16%
CC(CCc1ccc(O)cc1)NCC(O)c1ccc(O)cc1 (stereo not given) [ractopamine]	-2.7%
Cc1ccc(C)c([C@H](O)CNC(C)C)c1 [benzenemethanol,-2,5-dimethyl-[[(1-methylethyl)amino]methyl]]	-1.13%
CC(C)c1cc(-c2ccc(F)c3ccccc23)nc(N)n1	0.6%
Clc1cccc(-n2nnnc2NCc2ccccc2Oc2ccccn2)c1Cl	1.27%
CC(=O)Oc1ccc(C(c2ccc(OC(C)=O)cc2)c2ccccn2)cc1 [bisacodyl]	0.11%
Clc1ccc(CO/N=C(\Cn2ccnc2)c2ccc(Cl)cc2Cl)c(Cl)c1 [oxiconazole]	-0.54%
O=C1C=C2C=C[C@@H]3C[C@@]2(O1)[C@H]1CCCCN31 [securinine]	0.7%

SMILES	inhibition of SARS-CoV-2 cytopathic effect
CC[C@H](C)n1cc(C)c2c(C(=O)NCc3c(C)cc(C)[nH]c3=O)cc(-c3ccc(N4CCNCC4)nc3)cc21	1.2%
c1ccc2c(c1)CCCc1cc(NCCN3CCOCC3)nnc1-2	0.07%
CNC1CC(N)C(O)C(OC2OC(CO)C(O)C3OC4(OC(C(N)CO)C(O)C(O)C4O)OC23)C1O (stereo not given) [Hygromycin B]	-0.42%
Oc1cc(O)cc(/C=C/c2ccc(O)c(O)c2)c1 [piceatannol]	2.41%
CC(C)(O)c1ccn2c(-c3ccc(F)c(-c4ccc(F)cc4C#N)c3)cnc2c1F	-0.56%
CCN(CC)CCOC(=O)C(c1ccccc1)C1CCCCC1 (stereo not given) [drofenine]	-1.59%
C[C@](O)(COc1ccc(C#N)cc1)C(=O)Nc1ccc(C#N)c(C(F)(F)F)c1 [ostarine]	-0.2%
CCCN1C[C@H](CSC)C[C@@H]2c3cccc4[nH]cc(c34)C[C@H]21 [pergolide]	-0.15%
Nc1ccc2ncnc(NCCc3ccc(Oc4ccccc4)cc3)c2c1	-1.24%
CC(C)Oc1ccc(Cc2ccc(NC3=NCCN3)cc2)cc1	0.38%
CC[C@@H](C(N)=O)N1CCCC1=O [levetiracetam]	0.86%
CCCCn1c(-c2ccccc2)nc(-c2ccccc2)c1CN(Cc1ccc2c(c1)OCO2)Cc1ccc2c(c1)OCO2	0%
CN1C(=O)/C(=C2/C(=O)Nc3ccccc32)c2ccccc21 [meisoindigo]	-1.49%
CC(C)Nc1cc(-c2c[nH]c(C(=O)N[C@H](CO)c3cccc(Cl)c3)c2)c(Cl)cn1	-2.18%
O=C1NC(c2ccccc2)(c2ccccc2)C(=O)N1COP(=O)(O)O [fosphenytoin]	2.33%
CCCS(=O)(=O)Nc1ccc(F)c(C(=O)c2c[nH]c3ncc(Cl)cc23)c1F	0.68%
CC(C)C[C@@H](NC(=O)[C@H](Cc1ccccc1)NC(=O)CNC(=O)[C@@H](C)NC(=O)[C@@H](N)Cc1ccc(O)cc1)C(=O)O	-0.21%
[I-].[K+] [potassium-iodide]	-3.24%
CC(C)Cc1ccc([C@@H](C)C(=O)NS(C)(=O)=O)cc1 [reparixin]	2.11%
O=[N+]([O-])O[C@@H]1CO[C@H]2[C@@H]1OC[C@@H]2O [isosorbide-mononitrate]	-2.43%

Reference: the supplement of paper PMC13380429
